Results reported in PubChem BioAssay AID1863 (Southern Research Specialized Biocontainment Screening …, 2009).
Hit rate of the full screen: of about 300,000 compounds, about 480 (0.16%) were called active. The list is a sample of the results. Potency and affinity values are given separately. A number with no mark means an inactive call.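 The calls were made as follows: active = inhibition over 29.93%, a cutoff 3 SD above the screen mean, later confirmed by dose response; inconclusive = inhibition over 29.93% but no dose response follow-up; inactive = inhibition at most 29.93% or unconfirmed.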

assay: PhoP-dependent GFP reporter repression – Salmonella Typhimurium, primary screen (AID 1863);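 also: 0% = low Mg2+ inducing control and 100% = high Mg2+ repressing control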; details: S. Typhimurium PhoP-regulated promoter GFP reporter, 4 h; at 50 µM; active compounds read high

Row | SMILES | inhibition [%]
1 | Cc1ccc(S(=O)(=O)NN2C(=O)c3ccccc3NC2c2ccccc2O)cc1 (configuration not stated) | 2.27
2 | Cc1onc(-c2ccccc2)c1C(=O)NC(=S)NNC(=O)c1ccc(O)cc1 | -7.99
3 | Cc1onc(-c2ccccc2)c1C(=O)NC(=S)NNC(=O)c1ccccc1O | 18.4
4 | CC(C)[C@@H](COc1ccccc1)N1CCN(Cc2ccccc2)CCC1=O | 11.4
5 | Cc1ccc(N(CC(=O)NC2CCCCC2)C(=O)CNC(=O)c2cccs2)cc1 | 5.02
6 | CNC[C@H](CC1CCCCC1)NC[C@H](CO)NCC1(c2ccccc2)CC1 | 5.82
7 | CNC[C@H](CC1CCCCC1)NC[C@H](CO)NCCc1cccc(C(F)(F)F)c1 | 13
8 | Cc1ccccc1NC(=O)NC1(C(=O)NCc2ccco2)CCCCC1 | -5.56
9 | Cc1cccc(NC(=O)CSc2nnc(-c3ccncc3)n2CC2CCCO2)c1 (configuration not stated) | 0.37
10 | Clc1ccc2[nH]c3c(NCC4CCCO4)ncnc3c2c1 (configuration not stated) | 17.8
11 | Clc1ccc2[nH]c3c(NCCN4CCOCC4)ncnc3c2c1 | -2.52
12 | COc1ccc(NC(=O)CSc2cc(C(=O)c3nccn3C)c3ccccc3n2)cc1 | 3.48
13 | CCOc1ccc(NC(=O)c2cc(Cl)nc3ccccc23)cc1 | 1.03
14 | C=CCNc1nc(Nc2ccccc2F)nc(OCC)n1 | -4.99
15 | Cc1ccc(-c2nc(NCc3ccco3)c3ccccc3n2)cc1 | 23.9
16 | COc1ccccc1Nc1nc(NCc2ccco2)c2ccccc2n1 | 48
17 | Fc1ccccc1-c1nc(NCc2ccco2)c2ccccc2n1 | -13.7
18 | Cc1ccccc1Nc1nc(NCc2ccco2)c2ccccc2n1 | 25.6
19 | OCCNc1nc(NCc2ccccc2)c2ccccc2n1 | 3.19
20 | Oc1ccccc1Nc1nc(NCc2ccccc2)c2ccccc2n1 | -0.55
21 | CCc1noc(C)c1C(=O)Nc1ncc(C)s1 | 2.49

Row | SMILES | inhibition [%]
22 | CCC(Oc1ccccc1)C(=O)Nc1nc2ccccc2[nH]1 (configuration not stated) | -3.54
23 | Cc1ccc2cc(C(c3nnnn3C3CCCC3)N(Cc3ccco3)Cc3cccs3)c(=O)[nH]c2c1 (configuration not stated) | -2.55
24 | CN1CCc2c(sc3nc(NCCO)n(-c4cccc(Cl)c4)c(=O)c23)C1 | -3.53
25 | CC(Oc1ccccc1)C(=O)N=C1SC2CS(=O)(=O)CC2N1c1ccc(F)cc1 (configuration not stated) | -3.91
26 | O=S(=O)(Nc1nc2ccccc2nc1NCC1CCCO1)c1ccc(F)cc1 (configuration not stated) | 6.59
27 | Cc1cc2ncn(/N=C/c3ccc([N+](=O)[O-])s3)c2cc1C | -6.99
28 | Cc1cccc(C)c1NC(=O)CNCC(=O)Nc1c(C)cccc1C | 0.56
29 | O=C(O)c1cccc(NC(=O)c2ccc3c(c2)C(=O)N(CC2CCCO2)C3=O)c1 (configuration not stated) | -1.15
30 | Cc1cc(Cl)ccc1NC(=O)CCC(=O)N/N=C/c1cc([N+](=O)[O-])ccc1O | 12.1
31 | O=C(CSc1nc2ccccc2s1)NCc1cc([N+](=O)[O-])ccc1O | -4.94
32 | O=[N+]([O-])c1ccc(/C=N/Nc2ccccn2)cc1 | 4.65
33 | O=C(CSc1ccccn1)N/N=C/c1cccc([N+](=O)[O-])c1 | 0.8
34 | Cc1ccc(C)c(NC(=O)CCC(=O)N/N=C/c2cc([N+](=O)[O-])ccc2O)c1 | 8.86
35 | O=C(CSc1nc2ccccc2s1)N/N=C/c1ccccc1C(=O)O | -5.31
36 | COc1cc([N+](=O)[O-])cc(/C=N/NC(=O)CSc2ccccn2)c1O | 24.8
37 | O=[N+]([O-])c1cccc(/C=N/Nc2ccccn2)c1 | -2.55
38 | O=C1CCc2cc(NS(=O)(=O)c3ccccc3)cc3c2N1CCC3 | 3.44
39 | CCOC(=O)C1(Cc2ccc(Cl)cc2)CCN(C2CCC2)CC1 | -6.48
40 | CC(C)c1nc(SCC(=O)Nc2cccc(S(N)(=O)=O)c2)n[nH]1 | -17.9
41 | COc1ccc(CC(=O)Nc2nc(-c3ccccc3)c(C(C)=O)s2)cc1OC | 5.08
42 | COc1ccc(S(=O)(=O)N2CCC(C(=O)NCCCc3ccccc3)CC2)cc1 | -11.5

Row | SMILES | inhibition [%]
43 | CC(C)N=C(N)N=C(N)Nc1ccc(Cl)cc1 | -0.65
44 | NC(N)=NC(=S)Nc1ccc(Cl)cc1 | -3.56
45 | O=C(NCc1ccccc1)c1cncc(Br)c1 | 3.01
46 | CC1CCC2(CC1)NC(=O)N(CC(=O)c1cn(CCC#N)c3ccccc13)C2=O (configuration not stated) | -10.8
47 | Cc1cc(C)n2nc(C(=O)OCC(=O)c3c[nH]c4ccccc34)nc2n1 | 10.2
48 | COc1ccc(CNC(=O)CSc2nnc(NC(=O)C3CC3)s2)cc1 | -0.4
49 | Oc1ccccc1/C=N/Nc1nccnc1Cl | 25.1
50 | Oc1ccccc1/C=N/Nc1ncc(Br)cn1 | -2.93
51 | Oc1ccc(/C=N/Nc2nccnc2Cl)cc1 | 5.13
52 | Oc1c(Cl)cc(Cl)cc1/C=N/Nc1ncc(Br)cn1 | 6.58
53 | Cc1ccccc1-n1c(SCC(=O)N/N=C/c2sccc2C)nc2ccccc2c1=O | -15.1
54 | Cc1nn2c(-c3ccc(S(=O)(=O)N4CCN(C)CC4)o3)nnc2c2ccccc12 | 1.51
55 | Cc1cc2c(cc(C(=O)NCc3cccnc3)n2Cc2ccc(Cl)cc2)o1 | 13
56 | COc1ccc(N2CCOCC2)c(NC(=O)c2cccnc2)c1 | 0.01
57 | CCN(Cc1cn2cccnc2n1)C1CCCCC1 | -4.78
58 | Cc1nc2ccc(Cl)cc2nc1C | -3.83
59 | Cc1nc(N)nc(Cl)c1Cc1ccc(Cl)cc1 | 2.03
60 | O=[N+]([O-])c1cc2c(cc1CN1CCN(c3ccc(F)cc3)CC1)OCO2 | -3.23
61 | CCOc1ccc(-c2nc(S(=O)(=O)c3ccccc3)c(NC)o2)cc1 | -1.53
62 | COCCCNC(=O)CCCN1C(=O)c2cccnc2Sc2ccccc21 | -9.37
